Measurements reported in PubChem BioAssay (NCI).
About 83,000 compounds went through this panel and 20% of them were active in at least one assay; those are over-represented in the sample as a whole.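 Method: cells in 96-well plates; compound added at one concentration; 48 h incubation; percent growth measured; values under 10 scored active.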 The source made the active and inactive calls.

system: MDA-MB-231 breast; assay: NCI-60 one-dose screen, 48 h (100 = growth as untreated, 0 = no growth, -100 = all killed); conditions: 10 µM unless noted

Compound	growth
CCOc1ccc(/C=C/C=N/NC(N)=S)cc1	66.6% (inactive)
C=C1C(=O)O[C@H]2[C@H]1CC/C(COC(=O)NCCc1cccc(OC)c1)=C\CC[C@@]1(C)O[C@@H]21	29.4% (inactive)
Cc1c(C2=NNC(c3ccc4c(c3)OCO4)C2)[n+]([O-])c2ccccc2[n+]1[O-] (stereo not drawn)	102% (inactive)
O=S(=O)(NCCCNc1cc(-c2cn(-c3ccccc3)nc2-c2cccc(O)c2)ccn1)c1ccc(Br)cc1	-20.7% (active)
COc1cccc2nc(Nc3ccc(NC(=O)c4ccc5ncccc5c4)cc3)ccc12	68.3% (inactive)
COc1ncc(-c2ccc3ncnc(Nc4cccc(Cl)c4)c3c2)cc1NS(=O)(=O)CCN1CCOCC1	16.4% (inactive)
O=C(OCCCCOC(=O)n1cnc2ccccc21)n1cnc2ccccc21	94.7% (inactive)
Cc1cc(C)c2c(=O)[nH]c(SCC(=O)Nc3cccc(S(=O)(=O)N(C)C)c3)nc2n1	87.6% (inactive)
Cc1ccc(S(=O)(=O)OCC(=O)Nc2ccc(C(=O)O)c(O)c2)cc1	97.2% (inactive)
CN(C)c1nc(N)c(N=O)c(N)n1	108% (inactive)
Cc1nc2scc(-c3ccccc3)n2c(=O)c1CCO	97.3% (inactive)
Cc1ccc2c(c1)C(C)Cc1c(ncnc1-n1cnc3ccccc31)N2C (stereo not drawn)	25.1% (inactive)
O=S(=O)(NCCNc1cc(-c2cn(-c3ccccc3)nc2-c2ccccc2)ccn1)c1cccc2ccccc12	40% (inactive)
CCCCCCOc1ccc(C2(Cl)c3ccccc3N(C)c3ccccc32)cc1	32.7% (inactive)
CN(C)C1CCC(NC2=CC(=O)C=CC2=O)CC1 (stereo not drawn)	109% (inactive)
CC(=O)N1Cc2ccccc2C(C)Cc2cc(Cl)ccc21 (stereo not drawn)	102% (inactive)
NC(N)=NC(N)=Nc1ccccc1-c1ccccc1	116% (inactive)
Cc1oc2ncnc(Nc3ccccc3)c2c1C(=O)NCCO	75% (inactive)
Cc1cc(NC(=O)COC(=O)c2sc3cc(F)ccc3c2Cl)no1	98.6% (inactive)
CC1(C)OC2COC3(C(=O)O)OC(C)(C)OC3C2O1 (stereo not drawn)	88.3% (inactive)
C/C(=C\c1csc(C)n1)[C@@H]1C[C@@H]2O[C@]2(C)CCC[C@H](C)[C@H](O)[C@@H](C)C(=O)C(C)(C)[C@@H](O)CC(=O)N1	-54.7% (active)
COc1cc2c(cc1OCCCCn1c(-c3cc(=O)c4ccccc4o3)nc3ccccc31)N=C[C@@H]1CCCN1C2=O	87.7% (inactive)
COc1cc(-c2csc(NC(=O)c3cc(C(F)(F)F)cc(C(F)(F)F)c3)n2)cc(OC)c1OC	41.1% (inactive)
